Experimental data from PubChem BioAssay.
Active and inactive are the calls of the source.

What was measured:
[1] = system: Plasmodium falciparum Sir2 (PF13_0152, Sir2A); test: pfSir2 binders on small-molecule microarrays, primary screen, biochemical, small-molecule microarray, 635 nm fluorescence (AID 1098); settings: small-molecule microarray binding, fluorescence 635 nm; higher = more signal;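 note: score merges spot fluorescence intensity with its signal-to-noise ratio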
[2] = small-molecule microarray binders of probe aDKK1, primary screen, biochemical, biotinylated probe, 635/667 nm fluorescence (AID 1099); settings: higher = more signal;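 note: score merges 667nm spot fluorescence with signal to noise across triplicate slides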
[3] = small-molecule microarray binders of probe aCHRDL2, primary screen, biochemical, biotinylated probe, 635/667 nm fluorescence (AID 1100); settings: higher = more signal
[4] = splicing luciferase reporter signal modulators, primary screen, spliceosome inhibition project, cell-based, HEK293, splice +/- reporter (AID 1101); settings: luminescence, 24 h, higher = more signal, called active from +8 up or from −8 down;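 note: HEK293 cells carrying a splicing-competent luciferase reporter gene; test concentration not given here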
[5] = biological target: Fibroblast growth factor 10 (Homo sapiens) (UniProt O15520); test: FGF10 binders on small-molecule microarrays, primary screen, biochemical, small-molecule microarray, 635 nm fluorescence (AID 1102); settings: FGF10 binding, fluorescence 635 nm, higher = more signal
Sequence of Fibroblast growth factor 10 (Homo sapiens) (O15520 whole entry, looked up): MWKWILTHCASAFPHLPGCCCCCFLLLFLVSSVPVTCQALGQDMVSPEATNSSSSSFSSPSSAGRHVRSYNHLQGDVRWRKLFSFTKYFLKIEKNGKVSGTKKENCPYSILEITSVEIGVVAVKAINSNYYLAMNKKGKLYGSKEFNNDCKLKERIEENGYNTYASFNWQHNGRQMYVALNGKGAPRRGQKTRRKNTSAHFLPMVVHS

[6] = system: glycogen synthase kinase-3 (GSK3A per assay name; protocol says GSK3B); test: GSK3 binders on small-molecule microarrays, primary screen, biochemical, small-molecule microarray, 635 nm fluorescence, GSK3A (AID 1103); settings: small-molecule microarray binding, fluorescence 635 nm; higher = more signal; note: the record names both GSK3A and GSK3B
[7] = biological target: Epidermal growth factor receptor (Homo sapiens) (UniProt P00533); test: EGFR binders on small-molecule microarrays, primary screen, biochemical, small-molecule microarray, 635 nm fluorescence (AID 1104); settings: EGFR binding, higher = more signal;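 note: score merges 667 nm emission intensity with spot signal to noise over triplicate slides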
Sequence of Epidermal growth factor receptor (Homo sapiens) (P00533 whole entry, looked up): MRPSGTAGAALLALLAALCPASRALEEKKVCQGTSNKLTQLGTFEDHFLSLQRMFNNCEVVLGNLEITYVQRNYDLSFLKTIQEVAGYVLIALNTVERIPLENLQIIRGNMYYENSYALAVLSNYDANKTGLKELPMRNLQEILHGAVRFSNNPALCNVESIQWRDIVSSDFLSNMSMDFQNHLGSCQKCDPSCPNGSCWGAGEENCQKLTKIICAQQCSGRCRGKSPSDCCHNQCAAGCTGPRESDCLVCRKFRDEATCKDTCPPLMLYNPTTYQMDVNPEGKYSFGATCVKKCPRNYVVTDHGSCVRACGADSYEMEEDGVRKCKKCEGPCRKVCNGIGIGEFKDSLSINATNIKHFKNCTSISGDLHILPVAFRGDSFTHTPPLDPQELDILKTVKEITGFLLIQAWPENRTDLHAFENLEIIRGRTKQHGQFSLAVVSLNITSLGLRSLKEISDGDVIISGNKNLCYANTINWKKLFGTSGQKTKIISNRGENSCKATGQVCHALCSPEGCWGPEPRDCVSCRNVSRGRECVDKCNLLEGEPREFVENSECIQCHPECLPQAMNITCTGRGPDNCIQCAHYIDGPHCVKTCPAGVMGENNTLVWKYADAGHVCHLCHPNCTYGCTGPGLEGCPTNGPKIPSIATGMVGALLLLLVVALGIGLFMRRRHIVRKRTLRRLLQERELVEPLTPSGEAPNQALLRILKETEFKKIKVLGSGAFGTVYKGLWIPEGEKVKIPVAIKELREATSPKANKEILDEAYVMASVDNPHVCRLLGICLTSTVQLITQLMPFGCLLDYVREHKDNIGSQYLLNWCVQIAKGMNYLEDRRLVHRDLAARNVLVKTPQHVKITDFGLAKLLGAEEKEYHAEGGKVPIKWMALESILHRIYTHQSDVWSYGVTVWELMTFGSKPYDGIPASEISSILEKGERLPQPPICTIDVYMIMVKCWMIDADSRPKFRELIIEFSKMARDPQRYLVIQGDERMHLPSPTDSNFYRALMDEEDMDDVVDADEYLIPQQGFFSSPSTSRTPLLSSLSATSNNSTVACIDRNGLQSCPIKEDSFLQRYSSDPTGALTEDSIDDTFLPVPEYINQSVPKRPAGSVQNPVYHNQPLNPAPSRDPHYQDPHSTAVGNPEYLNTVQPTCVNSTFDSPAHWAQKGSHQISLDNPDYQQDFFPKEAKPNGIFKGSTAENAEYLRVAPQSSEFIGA

[8] = biological target: Follistatin-related protein 3 (Homo sapiens) (UniProt O95633); test: FSTL3 binders on small-molecule microarrays, primary screen, biochemical, small-molecule microarray, 635 nm fluorescence (AID 1105); settings: FSTL3 binding, higher = more signal;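 note: score merges emission near 667 nm and signal to noise per printed spot across three slides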
Sequence of Follistatin-related protein 3 (Homo sapiens) (O95633 whole entry, looked up): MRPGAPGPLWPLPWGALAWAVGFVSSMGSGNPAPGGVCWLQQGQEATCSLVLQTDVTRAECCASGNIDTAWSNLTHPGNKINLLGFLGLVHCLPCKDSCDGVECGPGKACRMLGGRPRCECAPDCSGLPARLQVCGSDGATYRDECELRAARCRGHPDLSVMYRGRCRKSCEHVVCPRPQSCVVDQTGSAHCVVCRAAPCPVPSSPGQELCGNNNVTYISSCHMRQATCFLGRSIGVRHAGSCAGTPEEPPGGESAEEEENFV

[9] = biological target: Dickkopf-related protein 1 (Homo sapiens) (UniProt O94907); test: DKK1 binders on small-molecule microarrays, primary screen, biochemical, small-molecule microarray, 635 nm fluorescence scan (AID 1106); settings: DKK1 binding, higher = more signal;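 note: score merges emission near 667 nm with signal to noise over three replicate slides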
Sequence of Dickkopf-related protein 1 (Homo sapiens) (O94907 whole entry, looked up): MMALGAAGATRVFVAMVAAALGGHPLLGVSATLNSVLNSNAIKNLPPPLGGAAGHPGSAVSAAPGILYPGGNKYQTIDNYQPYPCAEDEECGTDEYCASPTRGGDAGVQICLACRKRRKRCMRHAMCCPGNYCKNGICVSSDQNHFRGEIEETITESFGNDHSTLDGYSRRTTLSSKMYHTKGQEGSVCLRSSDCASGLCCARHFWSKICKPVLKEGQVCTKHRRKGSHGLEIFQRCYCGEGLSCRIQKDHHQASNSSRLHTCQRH

[10] = system: Inhibin beta A chain (activin A); test: INHBA (activin A) binders on microarrays, primary screen, biochemical, small-molecule microarray, 635 nm fluorescence scan (AID 1107); settings: small-molecule microarray binding, higher = more signal;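 note: mouse activin A protein probed at 4.33 µg/mL on printed slides; score merges bound-protein fluorescence near 667 nm with spot signal-to-noise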
[11] = system: Human papillomavirus type 1a protein E7 (residues 44-93); test: HPV1a E7 fragment binders on microarrays, primary screen, biochemical, small-molecule microarray, residues 44-93, 635 nm fluorescence (AID 1108); settings: small-molecule microarray binding, fluorescence 635 nm; higher = more signal;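 note: E7 fragment applied at 1 µg/mL in TBST for 1 h at 4 C; score combines spot fluorescence with its signal to noise ratio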
[12] = modulators of HCV replicon luciferase signal, primary screen, HCV replication inhibitor project, Huh7 cells, luciferase reporter (AID 1109); settings: 48 h, higher = more signal;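 note: huh7 hepatoma cells harbouring a luciferase neomycin HCV replicon reporter; luciferase luminescence as measure of HCV replicon replication; test concentration not given here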
[13] = biological target: Left-right determination factor 2 (Homo sapiens) (UniProt O00292); test: LEFTY2 binders on small-molecule microarrays, primary screen, biochemical, small-molecule microarray, 635 nm fluorescence scan (AID 1110); settings: LEFTY2 binding, higher = more signal
Sequence of Left-right determination factor 2 (Homo sapiens) (O00292 whole entry, looked up): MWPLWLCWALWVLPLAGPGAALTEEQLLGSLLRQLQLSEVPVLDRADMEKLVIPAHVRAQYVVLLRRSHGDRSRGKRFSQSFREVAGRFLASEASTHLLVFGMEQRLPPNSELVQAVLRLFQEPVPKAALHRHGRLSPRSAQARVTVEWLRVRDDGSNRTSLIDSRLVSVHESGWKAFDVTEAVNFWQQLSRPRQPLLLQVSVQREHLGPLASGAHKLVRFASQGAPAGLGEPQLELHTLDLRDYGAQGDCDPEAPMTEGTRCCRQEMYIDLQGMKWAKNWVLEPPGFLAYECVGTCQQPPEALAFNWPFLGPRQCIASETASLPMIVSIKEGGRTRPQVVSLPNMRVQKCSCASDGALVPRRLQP

[14] = biological target: Calmodulin-1 (Homo sapiens) (UniProt P0DP23); test: CALM1 binders on microarrays, EGTA buffer, profiling panel, biochemical, small-molecule microarray, Cy5-labelled CALM1 (AID 1111); settings: Cy5-CALM1 binding fluorescence, higher = more signal;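 note: labelled calmodulin applied in Tris saline Tween buffer holding calcium plus EGTA and DTT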
[15] = biological target: Calmodulin-1 (Homo sapiens) (UniProt P0DP23); test: calcium-bound CALM1 binders on microarrays, profiling panel, artefact control for SMM control-protein annotation, biochemical, small-molecule microarray, Cy5-labelled CALM1, plus calcium (AID 1112); settings: Cy5-CALM1 binding fluorescence, higher = more signal;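 note: score merges spot fluorescence with signal to noise from triplicate slides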
[16] = small-molecule microarray binders of probe aWnt5a, primary screen, biochemical, biotinylated probe, 635/667 nm fluorescence (AID 1113); settings: higher = more signal;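 note: score merges 667 nm fluorescence intensity with signal-to-noise per printed feature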
[17] = small-molecule microarray binders of probe aShh, primary screen, biochemical, biotinylated probe, 635/667 nm fluorescence (AID 1114); settings: higher = more signal;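 note: probe is biotin-labelled aShh protein from a stem cell growth factor screen; measures binding of labelled protein to compounds printed on the slide; score merges feature fluorescence at 667 nm with signal-to-noise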
[18] = small-molecule microarray binders of probe aNog, primary screen, biochemical, biotinylated probe, 635/667 nm fluorescence (AID 1115); settings: higher = more signal;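 note: probe is biotinylated aNog protein used at 0.15 µg/mL for 1 h at 4 C; z-score combines 667 nm fluorescence of each spot with its signal to noise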
[19] = biological target: Torsin-1A-interacting protein 1 (Homo sapiens) (UniProt Q5JTV8); test: LAP1 binders from COS7 cell lysate, primary screen, small-molecule microarray, 635/667 nm fluorescence (AID 1116); settings: COS7-hLAP1 lysate binding, 635 nm fluorescence, higher = more signal
Sequence of Torsin-1A-interacting protein 1 (Homo sapiens) (Q5JTV8 whole entry, looked up): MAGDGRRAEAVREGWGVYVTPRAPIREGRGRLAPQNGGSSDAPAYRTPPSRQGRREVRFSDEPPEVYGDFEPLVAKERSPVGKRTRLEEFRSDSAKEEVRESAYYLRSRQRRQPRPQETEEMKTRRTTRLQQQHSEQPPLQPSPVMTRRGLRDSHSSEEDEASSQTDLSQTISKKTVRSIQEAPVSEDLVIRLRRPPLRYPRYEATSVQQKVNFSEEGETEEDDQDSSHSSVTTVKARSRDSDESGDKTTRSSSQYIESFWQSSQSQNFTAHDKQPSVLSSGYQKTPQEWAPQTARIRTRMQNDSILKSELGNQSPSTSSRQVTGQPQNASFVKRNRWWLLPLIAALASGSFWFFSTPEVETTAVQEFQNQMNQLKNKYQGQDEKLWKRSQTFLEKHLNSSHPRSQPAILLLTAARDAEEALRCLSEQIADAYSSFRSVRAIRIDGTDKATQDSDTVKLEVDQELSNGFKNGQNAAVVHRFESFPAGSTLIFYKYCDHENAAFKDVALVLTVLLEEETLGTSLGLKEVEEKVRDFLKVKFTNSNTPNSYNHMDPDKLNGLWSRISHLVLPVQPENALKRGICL

[20] = biological target: Alpha-bungarotoxin (Bungarus multicinctus) (UniProt P60615); test: alpha-bungarotoxin binders on microarray, profiling panel, artefact control for SMM control protein annotation, biochemical, small-molecule microarray, Alexa647 label, 635/667 nm fluorescence (AID 1117); settings: alpha-BTX-A647 binding fluorescence, higher = more signal
Sequence of Alpha-bungarotoxin (Bungarus multicinctus) (P60615 whole entry, looked up): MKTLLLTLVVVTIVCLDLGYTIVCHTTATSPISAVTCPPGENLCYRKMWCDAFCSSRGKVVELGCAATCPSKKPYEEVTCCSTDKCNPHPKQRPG

Structure (SMILES)	composite z-score [1]	composite z-score [2]	composite z-score [3]	z-score [4]	composite z-score [5]	composite z-score [6]	composite z-score [7]	composite z-score [8]	composite z-score [9]	composite z-score [10]	composite z-score [11]	z-score [12]	composite z-score [13]	composite z-score [14]	composite z-score [15]	composite z-score [16]	composite z-score [17]	composite z-score [18]	composite z-score [19]	composite z-score [20]
COCCOC(=O)N1C(=O)[C@@]2(c3cc(C#CCCO)ccc31)[C@H](C(=O)N1CCN(c3ncccn3)CC1)[C@H]1C(=O)O[C@H](c3ccccc3)[C@H](c3ccccc3)N1[C@@H]2c1ccccc1OCCO	0.748	0.293	-0.0474	-0.32 (inactive)	0.727	1.26	0.688	0.751	0.547	0.487	1.37	-1.86	0.56	1.72	0.55	-0.0614	-0.214	0.207	0.249	0.64
O=C1NC(=O)C2C1C=CC(C(O)Cc1ccccc1)N2Nc1ccc(Cl)cc1Cl (stereo not given)	1.2	0.931	1.09	1.8 (inactive)	0.175	-0.0984	-0.854	0.236	-1.18	1.07	-1.97	0.458	-1.29	1.73	0.634	-0.0825	0.171	0.155	0.588	1.57
CC(C)(C)OC(=O)CC[C@@]12N=C(c3ccc(OCCCO)cc3)O[C@@H]1c1ccccc1N(CCS(=O)(=O)c1ccccc1)C2=O	0.691	0.512	1.03	-1.14 (inactive)	-0.122	0.323	0.348	1.12	0.681	1.05	1.08	-0.831	0.374	0.887	0.105	-0.0203	-0.0035	-0.335	0.642	1.35
COCCOC(=O)N1C(=O)[C@@]2(c3cc(C#Cc4ccc(OC)cc4)ccc31)[C@H](C(=O)N1CCCCCCC1)[C@H]1C(=O)O[C@H](c3ccccc3)[C@H](c3ccccc3)N1[C@@H]2c1ccc(OCCO)cc1	1.37	2.34	1.45	-0.16 (inactive)	1.7	1.33	1.13	1.45	1.76	1.58	0.114	-1.7	1.47	1.88	1.2	0.543	2.15	2.9	2.98	1.14
O=C1OCC=C[C@H]2OC34C=CCN(CCN5CCOCC5)C(=O)[C@H]3N(CCCO)C(=O)[C@@H]4[C@@H]12 (stereo not given in full)	0.112	-0.218	-0.0654	-1.52 (inactive)	-0.116	0.394	-0.0604	0.292	0.163	0.715	0.449	0.658	-0.235	-0.0514	-0.944	-0.18	-0.223	-0.326	0.819	-0.0967
OC([C@@H]1CC(c2ccccc2)=NO1)[C@H]1CC(c2ccccc2)=NO1 (stereo not given in full)	-0.345	-0.29	-0.136	-0.247 (inactive)	0.0725	-0.453	-0.29	0.031	0.446	0.672	-0.0304	0.341	0.176	-0.181	-0.416	0.0317	-0.214	-0.234	0.11	-0.0544
COCCOC(=O)N1C(=O)[C@@]2(c3cc(C#Cc4ccc(OC)cc4)ccc31)[C@H](C(N)=O)[C@H]1C(=O)O[C@H](c3ccccc3)[C@H](c3ccccc3)N1[C@@H]2c1ccccc1OCCO	1.48	0.714	0.634	-0.265 (inactive)	1.12	1.21	0.824	0.93	0.705	0.312	1.33	-1.49	0.738	2.22	0.618	-0.0134	-0.0988	0.168	2.3	2.97
COc1cc2c(cc1OC)CN(C(=O)[C@@H]1[C@H]3C(=O)O[C@H](c4ccccc4)[C@H](c4ccccc4)N3[C@H](c3ccc(O)cc3)[C@@]13C(=O)Nc1ccc(C#CC4(O)CCCCCC4)cc13)CC2	1.41	-0.767	-0.692	0.263 (inactive)	1.28	1.29	0.458	0.498	0.474	-0.439	1.21	-1.1	1.39	0.965	-0.0394	-0.195	-0.0005	2.1	0.344	1.66
COc1ccc([C@H]2OC[C@@H]3CC4(CC=CC4)C(=O)N32)cc1	0.165	-0.231	-0.147	-0.297 (inactive)	0.93	0.784	1.04	1.31	1.42	1.25	0.659	0.0751	0.935	-1.18	-1.99	-0.124	-0.0146	-0.196	-0.251	0.144
O=C(c1ccccc1)N1Cc2ccccc2[C@@H]2OC(c3ccc(OCCCO)cc3)=N[C@]2(Cc2ccccc2)C1=O	1.35	0.114	0.431	-0.0808 (inactive)	1.24	1.33	0.444	1.03	0.0731	0.3	1.29	-1.58	0.243	0.978	-0.0808	0.0825	-0.305	-0.364	0.215	1.19
C=CCOC(=O)[C@H]1[C@@H]2C(=O)O[C@@H](c3ccccc3)[C@@H](c3ccccc3)N2[C@@H](c2ccc(OCCOC(=O)[C@H]3C[C@H]4C(=O)N[C@@H](CC(C)C)C(=O)N4[C@H]3c3ccc(O)cc3)cc2)[C@]12C(=O)Nc1ccc(I)cc12	1.5	-0.271	-0.3	-0.281 (inactive)	1.4	1.3	0.748	1.15	1.23	0.12	1.41	-0.86	0.644	0.321	-0.388	0.0597	0.0469	0.13	1.78	1.82
